TDP1 block: qHTS Assay for Inhibitors of Tyrosyl-DNA Phosphodiesterase (TDP1) | AID 485290, 2010 | 0.28% of 350,000 active | recombinant TDP1, AlphaScreen DNA substrate cleavage | Potency, µM (top dose mostly 130 µM), for inactives: top-dose activity change, negative = inhibition, hits mostly inhibitors | Tyrosyl-DNA phosphodiesterase 1 (Homo sapiens), Q9NUW8; further: potency means the concentration at half of the fitted maximal effect; nearly all actives have a fitted effect of over 40% in size
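Here, a 5' biotin and 3' phosphotyrosine-FITC DNA oligonucleotide reports Tdp1 activity: intact substrate bridges AlphaScreen beads, while cleavage leaves a 3' phosphate and drops signal. All incubations at room temperature.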
DT40 TDP1 no CPT: qHTS for Inhibitors of human tyrosyl-DNA phosphodiesterase 1 (TDP1): qHTS in cells in absence of CPT; AID 686978, 2013; Potency, µM (top dose mostly 46.2 µM), inactives show at the top dose activity change, negative = growth inhibition, usual class: inhibitors; 15% of 420,000 active; DT40 Tdp1-/- hTDP1 cells, no CPT, ATP luminescence, 48 h; further: potency means the concentration at half of the fitted maximal effect; nearly all actives have a fitted effect of over 55% in size
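Readout: luminescence from CellTiter-Glo after 30 min in the dark at RT. Cells: DT40 Tdp1-/- with stable hTDP1, 400/well. Exposure: compounds alone, ≥48 hr, 37 °C.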
TDP1 cell CPT: qHTS for Inhibitors of human tyrosyl-DNA phosphodiesterase 1 (TDP1): qHTS in cells in presence of CPT. chicken DT40 Tdp1-/-;hTDP1 cells + 20 nM CPT, ATP luminescence, 48 h. Potency, µM (series often up to 46.2 µM), for inactives: at the highest dose activity change, negative = growth inhibition, actives largely listed as inhibitors. 12% of 420,000 active; further: potency means the concentration at half of the fitted maximal effect; nearly all actives have a fitted effect of over 55% in size
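Chicken DT40 Tdp1-/- cells stably complemented with human TDP1 were seeded at 400 cells/well in medium containing 20 nM camptothecin, exposed to pin-transferred compounds, and grown at 37 °C for at least 48 hr. Viability was read as ATP luminescence.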
Six1-Eya2 inh: qHTS Assay for Inhibitors of the Six1/Eya2 Interaction. AlphaScreen GST-Six1/His-Eya2 binding, biochemical; stronger effect = lower value. activity change, % (test concentration not listed). 0.56% of 360,000 active; in the data active means activity change below about -65%; inconclusive means mostly about -30% to -63%
Target sequence (O00167 whole entry, looked up): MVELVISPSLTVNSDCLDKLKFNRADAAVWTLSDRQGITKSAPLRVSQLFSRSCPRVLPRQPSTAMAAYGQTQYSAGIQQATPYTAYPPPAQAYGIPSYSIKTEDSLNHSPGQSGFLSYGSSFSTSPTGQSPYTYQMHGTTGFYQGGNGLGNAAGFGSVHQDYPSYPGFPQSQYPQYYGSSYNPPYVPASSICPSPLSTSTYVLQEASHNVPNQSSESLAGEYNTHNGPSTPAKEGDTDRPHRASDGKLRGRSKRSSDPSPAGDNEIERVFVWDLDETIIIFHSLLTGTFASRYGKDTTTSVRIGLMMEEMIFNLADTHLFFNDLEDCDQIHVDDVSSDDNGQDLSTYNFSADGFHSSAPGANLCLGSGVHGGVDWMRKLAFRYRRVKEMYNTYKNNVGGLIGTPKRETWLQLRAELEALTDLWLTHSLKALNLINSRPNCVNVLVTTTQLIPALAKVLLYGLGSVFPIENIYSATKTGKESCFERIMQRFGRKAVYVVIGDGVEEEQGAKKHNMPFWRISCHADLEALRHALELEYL
Target sequence (Q15475 whole entry, looked up): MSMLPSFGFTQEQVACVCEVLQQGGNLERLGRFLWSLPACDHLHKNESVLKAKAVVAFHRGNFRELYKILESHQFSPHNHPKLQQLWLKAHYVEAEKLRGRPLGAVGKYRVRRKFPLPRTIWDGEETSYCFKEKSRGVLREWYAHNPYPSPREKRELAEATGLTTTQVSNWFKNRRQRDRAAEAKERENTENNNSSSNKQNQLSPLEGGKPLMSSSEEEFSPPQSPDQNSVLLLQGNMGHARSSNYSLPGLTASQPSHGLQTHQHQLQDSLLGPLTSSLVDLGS
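AlphaScreen luminescence read after one hour at 37 °C in darkness. Pin-transferred compounds met GST-Six1 and His-Eya2 protein (5X stock 250 nM/500 nM) plus glutathione donor and Ni-chelate acceptor beads (5X, 50 ug/mL).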
IL1B secr inh: qHTS for Inhibitors of Inflammasome Signaling: IL-1-beta AlphaLISA Primary Screen; THP-1 LPS/ATP IL-1B secretion, AlphaLISA, 16 h; stronger effect = lower value; activity change, % at 57.5 µM; 4.7% of 360,000 active; AID 743279, 2014; in the data active means activity change below about -50%; inconclusive means mostly about -30% to -49%
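THP-1 cells pretreated 1 hr with compounds (up to 57.5 uM final), then stimulated with LPS (250 ng/mL final) plus ATP (1.25 mM final); secreted IL-1B measured by AlphaLISA after 16 hr, decreased signal indicating inhibition.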
CtBP-E1A blk: qHTS Assay for Inhibitors of the CtBP/E1A Interaction; activity change, % (test concentration not listed); 0.49% of 340,000 active; CtBP / adenovirus E1A interaction (AlphaScreen); AlphaScreen GST-E1A/His-CtBP binding, 1536-well; stronger effect = lower value; in the data active means activity change below about -65%; inconclusive means mostly about -30% to -63%
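GST-E1A and His-tagged CtBP (125 nM each as 5X stock) were preincubated with pin-transferred compound for 2 h at 37 °C in the dark, then glutathione donor and nickel acceptor beads were added for 1 h before AlphaScreen reading.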
* marks the source's active call; other numbers are inactive results; i = inactive; ? = inconclusive; / = no result given; ! = not confirmed by another sample; [ ] = another dose, or the depositor's remark. In the library only some 18% were active in any assay of this set; here they are far more common. Unless noted, the call rests on the fitted dose curve; in most records, active means well fitted curve in the direction sought with a large enough effect; inconclusive means small, poorly fitted or top-dose-only effect, or another doubt; inactive means no such curve, though single readings can be large; an effect the other way counts as inactive or inconclusive. On the % scale 0 is the no-effect control and ±100 the full control effect.

SMILES | TDP1 block | DT40 TDP1 no CPT | TDP1 cell CPT | Six1-Eya2 inh | IL1B secr inh | CtBP-E1A blk
Clc1ccccc1-c1nnc(-c2ccccc2Cl)o1 | -6.2% | -11.7% | 0.7% | 23.8 | -10.7 | 0.9
COc1ccc(C(=O)NCC(c2ccc(N(C)C)cc2)N2CCc3ccccc32)cc1 (centres undefined) | 11.2% | 8.2µM* | 7.31µM* | / | / | /
COc1ccc(-n2c(=O)[nH]c3cc(C(=O)NCCc4ccc(Cl)cc4)ccc3c2=O)cc1OC | 3.5% | 14.6µM* | 23.1µM* | -3.1 | 11.6 | /
COc1ccc(NC(=O)CCCN2C(=O)/C(=C\c3ccco3)SC2=S)cc1 | 7.9% | 16.4µM* | ? | -10.2 | -70.6* | -5.6
Cc1ccc(S(=O)(=O)N(C)c2ccc(N)cc2)cc1 | 7.0% | 1.9% | -27.2% | 5.5 | 6.1 | -2.6
Nc1nonc1-c1noc(-c2ccccc2)n1 | 4.9% | 0.8% | 2.7% | 5.6 | -5.2 | 6.0
COc1ccc(C(N)c2csc(NC(=O)Nc3ccccc3C(C)(C)C)n2)cc1 (centres undefined) | / | ? | ? | -15.3 | -29.3 | -15.1
CNc1nc(NCc2ccccc2)c2ccccc2n1 | / | 4.61µM* | 13µM* | -3.7 | / | -3.3
COc1cc(C(=O)NCCCN2CCCC2=O)cc(Br)c1OCc1ccccc1 | 1.8% | 18.4µM* | ? | -1.1 | 5.9 | -6.5
O=C1/C(=C/c2ccc([N+](=O)[O-])cc2)CCC1C1CCCC1 (centres undefined) | / | 2.2% | -14.0% | -14.6 | -15.3 | 0.0
CCCc1nc(SCC(=O)NNC(=O)c2ccc(OC)cc2)c2ccccc2n1 | 5.0% | -10.1% | -15.7% | -13.4 | 9.5 | -8.2
COc1ccc(C2N(C(C)=O)CCCN2S(=O)(=O)c2ccc(C)cc2)cc1 (centres undefined) | / | -27.1% | ? | 2.9 | 34.1 | 0.0
CC(=O)Nc1ccc(C(=O)OCC(=O)N2CCCC2=O)cc1 | 0.7% | 2.4% | -0.6% | 2.1 | 5.0 | 1.9
Cc1ccc(-c2nc3sc4c(c3c(=O)n2N)CCCC4)cc1 | 0.0% | ? | -2.0% | 0.3 | -17.6 | 8.3
CCOC(=O)[C@H]1[C@H]2COc3ccc(Cl)cc3[C@@H]2N2C(=O)CN(Cc3ccc(C)cc3)C(=O)[C@@]12C | 0.8% | 16.4µM* | 18.4µM* | -5.4 | ? | -10.0
Cc1cccc(Sc2c([N+](=O)[O-])ncn2C)c1 | -2.0% | 23.1µM* | ? | -1.2 | -20.4 | -7.7
Cc1nc(-c2cccc(S(=O)(=O)N3CCCCCC3)c2)cs1 | 4.0% | ? | -12.2% | -4.4 | -7.4 | 1.0
COc1ccc(C(NC(=O)C2CCCCC2)c2c(O)ccc3ccccc23)cc1 (centres undefined) | 0.0% | 18.4µM* | ? | -8.9 | -19.0 | -3.5
O=C(NCCc1ccccc1)C(=O)NCC(c1cccnc1)N1CCN(c2ccc(F)cc2)CC1 (centres undefined) | 3.9% | 10.3µM* | 14.6µM* | / | / | /
O=C(CC1N=C2c3ccccc3N=C(SCc3ccccc3F)N2C1=O)NCc1ccc2c(c1)OCO2 (centres undefined) | 1.5% | ? | 18.4µM* | / | / | /
O=C(NCC1OCCc2ccccc21)c1ccc(NC(=O)c2ccccc2Cl)cc1 (centres undefined) | -2.7% | ? | -20.9% | 7.4 | -73.4* | 1.5
COCCNC(=O)C(=O)NCC(c1cccnc1)N1CCN(c2ccccc2)CC1 (centres undefined) | 3.9% | -19.9% | 0.8% | / | / | /
CCOC(=O)c1c(NC(=O)CC2SC(=NC)N(C)C2=O)sc(C)c1C (centres undefined) | -4.7% | -19.3% | 1.4% | 9.0 | 20.2 | -2.6
COc1cccc(CNc2nc3cc(-c4ccc(F)cc4)sc3c(=O)n2C)c1 | / | -8.2% | 3.7% | 2.2 | 38.3 | 4.0
CC(C)CNC(=O)C(=O)Nc1cc2c3c(c1)CCC(=O)N3CCC2 | 0.8% | -3.5% | 3.4% | 9.8 | -9.7 | /
SMILES | TDP1 block | DT40 TDP1 no CPT | TDP1 cell CPT | Six1-Eya2 inh | IL1B secr inh | CtBP-E1A blk
Cc1cc(C)c(C)c(OCCOCCNCc2ccccc2)c1 | -5.8% | 18.4µM* | ? | 2.2 | ? | 0.5
O=C(CSc1cccc2cccc(Cl)c12)NCc1cccs1 | / | 25.9µM* | ? | -6.2 | -4.6 | -21.8
Cc1ccc(S(=O)(=O)N2CCC(=O)N(C(COCc3ccc(Cl)c(Cl)c3)Cc3ccccc3)CC2)cc1 (centres undefined) | 1.3% | 23.1µM* | ? | -2.4 | 48.2 | 1.8
Cc1ccc(CNC(=O)CSc2c3c(nc4cc(Cl)ccc24)CCCC3)o1 | 4.5% | ? | ? | -8.1 | -67.6* | -1.3
O=C(COC(=O)c1ccc2c(c1Cl)C(=O)c1ccccc1C2=O)NC1CC1 | 0.6% | ? | ? | ? | 0.0 | ?
CC/C(=C(\c1ccccc1)c1ccc(OCCN(C)C)cc1)c1ccccc1 | 19.4%[56.1 µM] | 18.4µM* | 20.6µM* | -4.3 | -71.9*! | ?
COc1ccc(OC)c(NC(=O)CCc2nnc3ccc(NCc4ccco4)nn23)c1 | -11.6% | ? | 6.6% | 6.0 | -2.7 | /
CCOC(=O)C1=NN(c2ccccc2)C(=O)/C1=C\c1ccc(N(C)C)cc1 | 10.5% | ? | -16.7% | -4.6 | -5.1 | -1.2
FC(F)(F)c1ccccc1NC(=S)N1CCN(Cc2ccc3c(c2)OCO3)CC1 | 8.2% | 7.8% | ? | -0.3 | 0.0 | -2.7
Cc1cc2oc(=O)c(CC(=O)O)c(C)c2c2occ(-c3ccccc3)c12 | 3.7% | -0.4% | -10.4% | / | / | /
c1ccc2c(NCCCN3CCOCC3)c3ccccc3nc2c1 | -3.6% | / | / | / | / | /
N#CC1=C(N)C(C#N)(C#N)[C@H](c2ccoc2)[C@H]2CN(Cc3ccccc3)CC=C12 | 11.9% | 5.8µM* | 5.8µM* | -10.8 | 24.5 | -13.9
COC(=O)[C@@]1(C)C[C@@H]1[C@@H](NC(=O)[C@@]1(C)C[C@@H]1[C@@H](NC(=O)[C@@]1(C)C[C@@H]1[C@@H](NC(=O)[C@@]1(C)C[C@@H]1[C@@H](NC(=O)OCc1ccccc1)c1ccccc1)c1ccccc1)c1ccccc1)c1ccccc1 | 6.9% | / | / | / | / | /
O=C(COc1ccc(Br)cc1)Nc1ccccc1C(=O)N1CCOCC1 | 1.0% | -21.2% | -2.8% | 2.3 | -22.0 | -3.1
CCOC(=O)C[C@H]1c2cc(F)ccc2S(=O)(=O)N1C(C)(C)C | / | ? | ? | 1.7 | 60.1 | 0.0
CCC(C)NC(=O)CSc1nc2n[nH]c(C)c2c(=N)n1-c1ccc(OC)cc1 (centres undefined) | 8.8% | 18.4µM* | 16.4µM* | -74.1* | 4.9 | -84.6*

High-throughput results as filed in PubChem.
